Bioassay records: PubChem BioAssay, National Center for Advancing Translational Sciences (NCATS)
This excerpt belongs to a sample that is enriched for hits.
G9a block: inhibitors of human histone lysine methyltransferase G9a | Q96KQ7 | G9a H3K9 monomethylation, AlphaScreen, 2 h | Potency, µM (series often up to 102 µM), usual class: inhibitors | 350,000 tested, 8.8% active | AID 504332; further: nearly all actives have a fitted effect of over 75% in size
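Readings reflect AlphaScreen signal from monomethyl-H3K9 antibody detection. HMT at 20 nM; substrate b-H3K9 500 nM; cofactor SAM 20 uM; 2 h RT reaction; compounds tested as titrations in qHTS with 15 min preincubation.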
VDR inhibitor: inhibitors of human vitamin D receptor. P11473. VDR-SRC2-3 peptide fluorescence polarization, 2 h. Potency, µM, hits mostly inhibitors. 400,000 tested, 0.93% active. AID 504847
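Two reagent solutions held at 4 deg C in the dark were dispensed, compounds pinned at 23 nl, and the mixture incubated 2 h at room temperature. Read-out: fluorescence polarization of VDR–SRC2-3 peptide binding.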
12-LOX inh: inhibitors of human 12S-lipoxygenase ALOX12; P18054; purified 12hLO, xylenol orange hydroperoxide absorbance; 580,000 tested, 1.1% active; Potency, µM (series often up to 108 µM), usual class: inhibitors
Target sequence (P18054 whole entry, looked up): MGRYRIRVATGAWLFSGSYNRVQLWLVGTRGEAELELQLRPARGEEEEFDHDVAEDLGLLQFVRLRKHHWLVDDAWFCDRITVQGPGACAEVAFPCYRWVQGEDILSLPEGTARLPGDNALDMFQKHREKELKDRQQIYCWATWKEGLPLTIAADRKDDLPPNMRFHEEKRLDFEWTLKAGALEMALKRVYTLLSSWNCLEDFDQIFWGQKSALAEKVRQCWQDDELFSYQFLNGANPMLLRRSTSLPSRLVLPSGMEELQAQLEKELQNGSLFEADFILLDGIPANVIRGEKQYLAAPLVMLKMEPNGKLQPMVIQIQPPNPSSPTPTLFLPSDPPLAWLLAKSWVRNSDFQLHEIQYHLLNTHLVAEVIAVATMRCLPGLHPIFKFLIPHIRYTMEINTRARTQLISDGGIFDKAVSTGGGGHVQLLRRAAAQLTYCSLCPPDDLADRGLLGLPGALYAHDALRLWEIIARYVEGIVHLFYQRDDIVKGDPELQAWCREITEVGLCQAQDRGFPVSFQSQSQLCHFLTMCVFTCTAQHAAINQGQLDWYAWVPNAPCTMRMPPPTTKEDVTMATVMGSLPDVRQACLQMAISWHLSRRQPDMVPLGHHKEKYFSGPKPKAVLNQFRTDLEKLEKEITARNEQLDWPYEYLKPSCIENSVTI
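Purified human 12hLO (150 nM final) in 25 mM Hepes, 0.01% Triton X-100, pH 7.0 was preincubated 15 min at room temperature with compound. Then 40 uM arachidonic acid was added, 30 min. Hydroperoxide was read by Fe-XO absorbance ratio 573/405 nm.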
Sfp inh: inhibitors of Bacillus subtilis Sfp phosphopantetheinyl transferase; Q9F4F7; Biochemical Sfp PPTase activity, qHTS; Potency, µM, most hits filed as inhibitors; 310,000 tested, 3.5% active;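 further: the enzyme is Sfp with the accession as filed and its product quenches rhodamine fluorescence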
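Compounds were incubated with enzyme (final 15 nM) for 15 min at room temperature before substrate addition started the reaction. Fluorescence at 525 nm excitation, 598 nm emission was recorded immediately and after 30 minutes.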
Glioma ERSR ind: induces the endoplasmic reticulum stress response in human glioma cells. U87-MG GRP78 promoter luciferase reporter, 16 h. Potency, µM, usual class: activators. 420,000 tested, 0.02% active. AID 602332; further: series mostly up to about 76 µM; nearly all actives have a fitted effect of over 35% in size
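Stably transfected U87-MG human glioma cells carrying a GRP78-based luminescent sensor were seeded at 1000 cells/well, pin-dosed with compounds and incubated 16 h. Luciferase reagent was then added, and end-point luminescence was read after 10 min at room temperature.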
Hits are given with their value; 0 = inactive; ? = inconclusive; - = not tested or not shown; [ ] = remark or other dose. The call rests on the fitted dose curve; in most records, active means well fitted curve in the direction sought with a large enough effect; inconclusive means small, poorly fitted or top-dose-only effect, or another doubt; inactive means no such curve, though single readings can be large; an effect the other way counts as inactive or inconclusive.

SMILES	G9a block	VDR inhibitor	12-LOX inh	Sfp inh	Glioma ERSR ind
COc1ccc(OCC(O)CN2CCCCCC2)cc1 (stereo not given)	8.91µM	0	?	0	0
S=c1[nH]nc(COc2ccc3c(c2)OCO3)n1-c1ccccc1	0.71µM	0	0	40µM	0
COc1cc2c(C(=O)NCc3ccc(C)o3)cn(CC(C)C)c(=O)c2cc1OC	45µM	0	0	45µM	0
O=C(c1ccc(CNc2nccc(-c3cccnc3)n2)cc1)N1CCCCC1	-	-	0	-	-
CCCCNC(=S)Nc1ccc2nc(N3CCN(CC)CC3)cc(C)c2c1	?	0	?	0	0
COc1ccccc1CNC(=O)CS(=O)(=O)c1ccccc1	0	0	0	0	0
Cc1ccc(-c2csc3nc4c5ccccc5c(NCCCN(C)C)nn4c(=O)c23)cc1	35.5µM	0	?	?	0
Cc1cc(C)cc(-n2nnn(C3C/C(=N/NC(N)=S)C4OCC3O4)c2=S)c1 (stereo not given)	50.1µM	0	?	56.2µM	0
COc1ccc(C)cc1Nc1n[n+](-c2ccccc2)c(-c2ccc(SC)cc2)s1	45µM	0	?	?	0
CN(C)CC1CCC/C(=C/c2ccc(Cl)cc2)C1=O (stereo not given)	-	79µM	35µM	-	0
Cn1nc(C(=O)N2CCN(c3cccc(Cl)c3)CC2)c2ccccc2c1=O	-	-	0	-	-
COC(=O)c1ccccc1OCCCN(C)C	8.9µM	0	0	?	0
Cc1noc(/C=C\c2ccc(S(=O)(=O)N3CCN(C4CCCCC4)CC3)cc2)c1NC(=O)C1CC1	-	-	0	-	-
Cc1nn(CCO)c2ncc(C(=O)c3cc(F)ccc3O)cc12	50µM	0	0	0	0
O=C(Nc1ccc(N2CCOCC2)c(C(=O)O)c1)c1ccco1	56.2µM	-	-	0	-
CN1CCc2c(n(CC(O)CNCc3ccccc3)c3ccccc23)C1=O (stereo not given)	50µM	0	0	0	0
O=C(Nc1ccc2c(c1)OCO2)C1CCCN(c2nc3ccccc3s2)C1 (stereo not given)	3.2µM	0	0	0	0
CSc1nc(C)cc(-c2ccccc2)n1	-	-	0	-	-
CCOCCCNC(=O)c1cc(C)nc2ccc(C)cc12	-	-	0	-	-
C[C@@H](NS(C)(=O)=O)c1onc(-c2cccnc2)c1C(=O)O	-	-	56µM	-	-
CN(C)Cc1ccccc1-c1cc(-n2ccnc2)ncn1	-	0	?	50.1µM	0
CCc1sc(/C=C(/C#N)C(N)=S)cc1[N+](=O)[O-]	12.6µM	?	?	2.82µM	0
C/C(=N\OCc1nc2ccccc2c(=O)n1/N=C/c1cc([N+](=O)[O-])ccc1O)c1ccccc1	40µM	0	0	0	0
Cc1cccc(COc2ccccc2C(=O)O)c1	-	-	0	-	-
CCOC(=O)c1cc(S(=O)(=O)Nc2ccc(OC)c(Cl)c2)[nH]n1	8.9µM	0	?	-	0
SMILES	G9a block	VDR inhibitor	12-LOX inh	Sfp inh	Glioma ERSR ind
Cc1nnc(NC(=O)CSc2ccc([N+](=O)[O-])cn2)s1	?	0	0	0	0
Cc1ccc(S(=O)(=O)NN=C2CCN(Cc3ccccc3)CC2)cc1	0	0	0	0	0
Cc1cc(C(F)(F)F)nn1CCc1nnc(Nc2ccn(Cc3ccccc3Cl)n2)s1	-	-	0	-	-
COc1ccc(CN(C)Cc2ccc(F)cc2)cc1	-	-	0	-	-
CC(C)n1ncc2c(C(=O)Nc3ccc(F)cc3)c3c(nc21)CCC3	-	-	0	-	-
O=C(NCc1coc(-c2cccs2)n1)c1ccc(OC(F)F)cc1	-	-	0	-	-
S=C(NCCc1ccccc1)Nc1ccc(Br)cn1	7.1µM	0	?	0	0
Clc1ccc(C=Nc2ccc(Cl)c(Cl)c2)cc1Cl	-	-	0	-	-
Cn1nc(C(=O)Nc2ccc(-c3ccccc3)cc2)c2ccccc2c1=O	-	-	0	-	-
O=C(CCS(=O)(=O)c1ccccc1)Nc1ncc([N+](=O)[O-])s1	44.7µM	0	0	0	0
OCCN(CCO)c1ccc2ccccc2c1	?	0	0	0	0
CC(/C=C/C=C/c1ccccc1)=N/NC(=O)CNc1ccccc1C	0	0	0	0	0
CCOc1ccc(OCCC(=O)OCC(=O)Nc2cc(OCC)c(N3CCOCC3)cc2OCC)cc1	35µM	0	0	-	0
CC1(C)CC(=O)C2=C(C1)NC1=C(C(=O)c3ccccc31)C2c1cccnc1 (stereo not given)	?	0	0	0	0
CC(C)(C)NC(NC(=O)c1ccccc1Cl)C(Cl)(Cl)Cl (stereo not given)	-	-	0	-	-
CCn1c(-c2ccc(C)cc2)n[nH]c1=S	1.26µM	0	?	?	0
O=C(CCc1ncc(-c2c(F)cccc2F)o1)N1CCN(S(=O)(=O)c2cc(F)ccc2F)CC1	-	-	0	-	-
CCN(CC)C(=O)c1ccc(-c2ccccc2)cc1	0	0	0	0	0
COc1cc(CN2CCNC(=O)C2CC(=O)NCCCC2CCCC2)cc(OC)c1 (stereo not given)	70.8µM	0	0	0	0
Cc1ccccc1C(=O)/C=C/c1cc2ccccc2nc1N1CCOCC1	-	-	0	-	-
CC(=O)N1CCN(c2ccc(Oc3ccc([N+](=O)[O-])c(C(F)(F)F)c3)cc2)CC1	50µM	0	-	0	0
O=C(Nc1nc(-c2ccc3c(c2)OCCO3)cs1)C1CCCC1	45µM	0	0	0	0
Cc1cc(N2CCN(C(C(=O)O)c3c[nH]c4cc(Cl)ccc34)CC2)nc2ccccc12 (stereo not given)	-	-	18µM	-	-
C/C=C/c1ccc(OCCCn2cncn2)c(OC)c1	2.82µM	0	?	?	0
Cc1c(C#N)c(O)[nH]c(=O)c1N=Nc1ccc(S(N)(=O)=O)cc1	79µM	0	40µM	0	0
SMILES	G9a block	VDR inhibitor	12-LOX inh	Sfp inh	Glioma ERSR ind
CC1CSc2ccc(S(=O)(=O)NCCc3ccccc3)cc2NC1=O (stereo not given)	-	-	0	-	-
CC(C)(C)C1CCC(C(=O)OCC(=O)Nc2ccc3[nH]c(=O)[nH]c3c2)CC1 (stereo not given)	45µM	0	0	0	0
Cc1nc2sc(C(c3ccco3)N3CCN(c4ccc(F)cc4)CC3)c(O)n2n1 (stereo not given)	-	0	0	44.7µM	0
CSC1=N/C(=C\c2ccc(C)o2)C(=O)S1	13µM	0	45µM	?	0
O=C(Nc1ccc(S(=O)(=O)N2CCCCC2)cc1)C1=NN(c2ccccc2)C(=O)CC1	-	-	0	-	-
CCc1cccc(C)c1NC(=O)Cn1ccn(-c2ccc(OC)c(OC)c2)c(=O)c1=O	-	-	0	-	-
